In ChEMBL document CHEMBL1201862, “PubChem BioAssay data set” (2004):
About 11,000 (3.5%) of roughly 310,000 compounds were called active. Roughly 8% stayed inconclusive and do not appear here. No cut-off for these calls is given here. Only a selection was taken, and actives are over-represented in it overall.

biological target: Nuclear receptor ROR-gamma (Mus musculus) (UniProt P51450); test: VP16 counterscreen qHTS for inhibitors of ROR gamma transcriptional activity.; assay type: functional
Sequence (P51450 whole entry): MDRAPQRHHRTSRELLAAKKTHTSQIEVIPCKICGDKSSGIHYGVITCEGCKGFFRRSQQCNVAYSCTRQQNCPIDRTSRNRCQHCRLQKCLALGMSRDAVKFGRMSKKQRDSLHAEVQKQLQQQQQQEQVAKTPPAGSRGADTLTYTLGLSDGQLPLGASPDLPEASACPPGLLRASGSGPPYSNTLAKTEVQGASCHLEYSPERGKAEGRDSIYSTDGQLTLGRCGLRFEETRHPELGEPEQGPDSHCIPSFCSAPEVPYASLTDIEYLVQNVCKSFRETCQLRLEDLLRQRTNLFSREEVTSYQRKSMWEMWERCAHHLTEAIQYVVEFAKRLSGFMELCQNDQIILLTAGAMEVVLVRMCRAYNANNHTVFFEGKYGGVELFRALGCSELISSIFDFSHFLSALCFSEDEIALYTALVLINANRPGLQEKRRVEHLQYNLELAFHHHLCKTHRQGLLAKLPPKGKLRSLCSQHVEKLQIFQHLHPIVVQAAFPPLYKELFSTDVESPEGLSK

Potency, active:
O=C(N/N=C(\c1ccccc1)c1cccnc1)c1cccc(F)c1 891 µM
O=C(NC1CCCCCCC1)C1CCN(c2nc3ccccc3o2)CC1 631 µM
COc1cccc2sc(Nc3nc(-c4ccccn4)cs3)nc12 355 µM
O=C(Oc1c(Cl)cc(Cl)c2cccnc12)c1cccc([N+](=O)[O-])c1 200 µM
Cc1ccc(-n2c(C)cc(C(=O)COC(=O)c3cccnc3O)c2C)cc1 224 µM
